Assay results as given in PubChem BioAssay (EPA / NIEHS).
The source made the active and inactive calls. How the source made its calls: active means hit-call score of the fitted dose curve at least 0.9, where 1 is the maximum; inactive means score below 0.9.

How the values were obtained:
[1] = read-out: Tissue Factor, F3 (gene 2152); experiment: BSK_CASM3C_TissueFactor: BioMAP Diversity Plus: CASM3C Assay for Tissue Factor Biomarker Activity (AID 2283052); conditions: primary human coronary artery smooth muscle cells; actives raise or lower the signal;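 further: cell surface tissue factor protein level read by ELISA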
[2] = read-out: Interferon-gamma inducible Protein 10 (IP10), CXCL10 (gene 3627); experiment: BSK_hDFCGF_IP10: BioMAP Diversity Plus: hDFCGF Assay for Interferon-gamma inducible Protein 10 (IP10) Biomarker Activity (AID 2283053); conditions: primary human foreskin fibroblasts; actives raise or lower the signal
How it was run: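 ELISA quantification of IP-10 after a 24 h chemical exposure of human dermal foreskin fibroblast primary cultures. Both increases and decreases versus DMSO fitted.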

[3] = read-out: Urokinase-type plasminogen activator receptor (uPAR), PLAUR (gene 5329); experiment: BSK_CASM3C_uPAR: BioMAP Diversity Plus: CASM3C Assay for Urokinase-type plasminogen activator receptor (uPAR) Biomarker Activity (AID 2283054); conditions: primary human coronary artery smooth muscle cells; actives raise or lower the signal;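 further: cell-surface uPAR protein level quantified by ELISA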
[4] = read-out: Vascular cell adhesion molecule 1 (VCAM1), VCAM1 (gene 7412); experiment: BSK_CASM3C_VCAM1: BioMAP Diversity Plus: CASM3C Assay for Vascular cell adhesion molecule 1 (VCAM1) Biomarker Activity (AID 2283055); conditions: primary human coronary artery smooth muscle cells; actives raise or lower the signal;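 further: VCAM-1 protein level quantified by ELISA on the cells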
[5] = read-out: Collagen III, COL3A1 (gene 1281); experiment: BSK_hDFCGF_CollagenIII: BioMAP Diversity Plus: hDFCGF Assay for Collagen III Biomarker Activity (AID 2283056); conditions: primary human foreskin fibroblasts; actives raise or lower the signal
How it was run: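 Human foreskin fibroblast primary cultures sampled 24 h after dosing; Collagen III quantified by ELISA. Signal fitted bidirectionally against DMSO baseline.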

[6] = read-out: Epidermal growth factor receptor (EGFR), EGFR (gene 1956); experiment: BSK_hDFCGF_EGFR: BioMAP Diversity Plus: hDFCGF Assay for Epidermal growth factor receptor (EGFR) Biomarker Activity (AID 2283057); conditions: primary human foreskin fibroblasts; actives raise or lower the signal
How it was run: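 EGFR levels by ELISA in human dermal fibroblast cultures, 24 h post-treatment, fitted bidirectionally versus DMSO. Parallel wells stained with sulforhodamine B to detect overt cytotoxicity.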

[7] = read-out: Interleukin-8 (IL8), CXCL8 (gene 3576); experiment: BSK_hDFCGF_IL8: BioMAP Diversity Plus: hDFCGF Assay for Interleukin-8 (IL8) Biomarker Activity (AID 2283058); conditions: primary human foreskin fibroblasts; actives raise or lower the signal
How it was run: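 Primary human foreskin fibroblasts (hDFCGF system) dosed with chemical; IL-8 measured by ELISA 24 hours later. Bidirectional curve fitting relative to DMSO baseline; cytotoxicity tracked in parallel cultures by SRB total protein staining.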

[8] = BSK_hDFCGF_Proliferation: Cell Proliferation Assessment in the BioMAP Diversity Plus: hDFCGF Assay (AID 2283059); conditions: primary human foreskin fibroblasts;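 further: curves fitted for both rise and fall of signal versus DMSO baseline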
How it was run: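 Steps: dose primary human dermal fibroblasts (foreskin); […] fix in 10% TCA; stain with 0.1% SRB; read 560 nm; fit gain or loss of signal against DMSO.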

[9] = read-out: Macrophage colony-stimulating factor (MCSF), CSF1 (gene 1435); experiment: BSK_hDFCGF_MCSF: BioMAP Diversity Plus: hDFCGF Assay for Macrophage colony-stimulating factor (MCSF) Biomarker Activity (AID 2283060); conditions: primary human foreskin fibroblasts; actives raise or lower the signal
How it was run: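 Human foreskin fibroblast primary cultures; M-CSF measured by ELISA 24 hours after chemical dosing. Bidirectional fitting relative to DMSO, with overt cytotoxicity tracked by parallel SRB total-protein staining (0.1% SRB, 10% TCA fixation, 560 nm).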

[10] = BSK_hDFCGF_SRB: Viability Assessment in the BioMAP Diversity Plus: hDFCGF Assay (AID 2283061); conditions: primary human foreskin fibroblasts;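 further: cells exposed to compound for 24 h before the read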
How it was run: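 Human foreskin fibroblasts in 96-well plates were treated 24 h. Total protein was measured by 0.1% SRB staining after 10% TCA fixation, read at 560 nm. Data were fitted bidirectionally against DMSO.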

[11] = read-out: TIMP metallopeptidase inhibitor 1 (TIMP1), TIMP1 (gene 7076); experiment: BSK_hDFCGF_TIMP1: BioMAP Diversity Plus: hDFCGF Assay for TIMP metallopeptidase inhibitor 1 (TIMP1) Biomarker Activity (AID 2283062); conditions: primary human foreskin fibroblasts; actives raise or lower the signal
How it was run: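 Human foreskin fibroblast primary cultures dosed for 24 h; secreted/surface TIMP-1 quantified by ELISA. Bidirectional curve fitting against DMSO baseline; cytotoxicity tracked in parallel cultures by SRB total-protein staining.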

[12] = read-out: Monokine induced gamma interferon (MIG), CXCL9 (gene 4283); experiment: BSK_hDFCGF_MIG: BioMAP Diversity Plus: hDFCGF Assay for Monokine induced gamma interferon (MIG) Biomarker Activity (AID 2283063); conditions: primary human foreskin fibroblasts; actives raise or lower the signal
How it was run: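 MIG/CXCL9 measured by ELISA 24 h after dosing primary human skin fibroblasts. Activity fitted in both directions against DMSO controls. Cytotoxicity was checked in parallel cultures by SRB staining read at 560 nm.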

[13] = read-out: Matrix Metallopeptidase 1 (MMP1), MMP1 (gene 4312); experiment: BSK_hDFCGF_MMP1: BioMAP Diversity Plus: hDFCGF Assay for Matrix Metallopeptidase 1 (MMP1) Biomarker Activity (AID 2283064); conditions: primary human foreskin fibroblasts; actives raise or lower the signal
How it was run: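 Human foreskin fibroblasts exposed to chemical for 24 h; MMP1 detected by ELISA, with DMSO as baseline for bidirectional fitting.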

[14] = read-out: Plasminogen activator inhibitor-1 (PAI1), SERPINE1 (gene 5054); experiment: BSK_hDFCGF_PAI1: BioMAP Diversity Plus: hDFCGF Assay for Plasminogen activator inhibitor-1 (PAI1) Biomarker Activity (AID 2283066); conditions: primary human foreskin fibroblasts; actives raise or lower the signal
How it was run: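 PAI-1 levels in human dermal foreskin fibroblasts were quantified by ELISA 24 h after dosing, with gain or loss analysed against DMSO. Overt cytotoxicity was checked by sulforhodamine B total-protein staining in parallel cultures.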

[15] = read-out: Interferon-gamma inducible Protein 10 (IP10), CXCL10 (gene 3627); experiment: BSK_KF3CT_IP10: BioMAP Diversity Plus: KF3CT Assay for Interferon-gamma inducible Protein 10 (IP10) Biomarker Activity (AID 2283068); conditions: primary human keratinocytes with fibroblasts; actives raise or lower the signal
How it was run: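 KF3CT co-culture (keratinocytes + foreskin fibroblasts), 24 h compound, IP-10 by ELISA; bidirectional fit vs DMSO baseline.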

[16] = BSK_KF3CT_SRB: Viability Assessment in the BioMAP Diversity Plus: KF3CT Assay (AID 2283069); conditions: primary human keratinocytes with fibroblasts;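 further: read 24 h after compound addition; fitted for both signal gain and loss against DMSO baseline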
How it was run: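 Overt cytotoxicity is assessed as total protein by sulforhodamine B staining in parallel human skin co-cultures at 24 h after dosing. DMSO serves as negative control and baseline.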

[17] = read-out: Interleukin-1 alpha (IL1a), IL1A (gene 3552); experiment: BSK_KF3CT_IL1a: BioMAP Diversity Plus: KF3CT Assay for Interleukin-1 alpha (IL1a) Biomarker Activity (AID 2283070); conditions: primary human keratinocytes with fibroblasts; actives raise or lower the signal
How it was run: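 Readout is IL-1a level by ELISA, compared bidirectionally with DMSO as baseline. Cells: human keratinocytes co-cultured with foreskin fibroblasts, harvested 24 h post-dose.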

[18] = read-out: TIMP metallopeptidase inhibitor 2 (TIMP2), TIMP2 (gene 7077); experiment: BSK_KF3CT_TIMP2: BioMAP Diversity Plus: KF3CT Assay for TIMP metallopeptidase inhibitor 2 (TIMP2) Biomarker Activity (AID 2283071); conditions: primary human keratinocytes with fibroblasts; actives raise or lower the signal
How it was run: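 TIMP-2 measured by ELISA at 24 h in human keratinocyte/fibroblast primary co-cultures exposed to chemicals. Both increases and decreases were fitted against DMSO. Parallel cultures were stained with SRB for total protein as an overt-cytotoxicity check.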

[19] = read-out: Vascular cell adhesion molecule 1 (VCAM1), VCAM1 (gene 7412); experiment: BSK_hDFCGF_VCAM1: BioMAP Diversity Plus: hDFCGF Assay for Vascular cell adhesion molecule 1 (VCAM1) Biomarker Activity (AID 2283065); conditions: primary human foreskin fibroblasts; actives raise or lower the signal;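 on AC50: VCAM-1 protein level quantified by ELISA after 24 h chemical exposure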
How it was run: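 Human foreskin fibroblast primary cells dosed with chemical, VCAM-1 measured by ELISA at 24 h. Bidirectional curve fitting relative to DMSO as negative control/baseline.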

[20] = read-out: Intercellular Adhesion Molecule 1 (ICAM1), ICAM1 (gene 3383); experiment: BSK_KF3CT_ICAM1: BioMAP Diversity Plus: KF3CT Assay for Intercellular Adhesion Molecule 1 (ICAM1) Biomarker Activity (AID 2283067); conditions: primary human keratinocytes with fibroblasts; actives raise or lower the signal
How it was run: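 Human keratinocyte–foreskin fibroblast co-culture was treated for 24 h. Cell-surface ICAM-1 was quantified by ELISA, fitted bidirectionally relative to DMSO. Cytotoxicity was checked in parallel cultures by SRB total-protein staining.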

Measured: AC50

O=c1oc2ccccc2c(O)c1C(CC(O)c1ccc(-c2ccc(Br)cc2)cc1)c1ccccc1 (centres undefined)
inactive: [7] | [11]
active: [1] 16.2 µM | [2] 5.38 µM | [3] 21.8 µM | [4] 5.57 µM | [5] 0.632 µM | [6] 4.73 µM | [8] 5.25 µM | [9] 5.57 µM | [10] 5.28 µM | [12] 11.2 µM | [13] 6.12 µM | [14] 5.32 µM | [15] 8.62 µM | [16] 4.99 µM | [17] 5.57 µM | [18] 5.28 µM

CCOC(=O)CCN(SN(C)C(=O)Oc1cccc2c1OC(C)(C)C2)C(C)C
inactive: [6] | [7] | [13] | [15] | [17]
active: [1] 8.62 µM | [2] 37.1 µM | [3] 33.3 µM | [4] 20 µM | [5] 4.31 µM | [8] 15.2 µM | [9] 26 µM | [10] 31 µM | [11] 33.5 µM | [12] 29.9 µM | [19] 29.7 µM | [14] 28.7 µM

c1ccc(-c2cccc(-c3ccccc3)c2)cc1
active: [2] 29.5 µM | [5] 11.7 µM | [9] 20 µM | [10] 12.2 µM | [11] 20 µM | [13] 5.57 µM | [19] 12.4 µM | [14] 20 µM | [17] 7.05 µM
inactive: [1] | [3] | [4] | [6] | [7] | [12] | [20] | [15]

O=S(=O)(C(Cl)(Cl)Cl)C(Cl)(Cl)Cl
active: [1] 1.85 µM | [2] 2.92 µM | [3] 3.04 µM | [4] 1.41 µM | [5] 2.27 µM | [6] 1.55 µM | [7] 3.56 µM | [8] 0.0831 µM | [9] 2.3 µM | [10] 1.52 µM | [11] 1.72 µM | [12] 2.36 µM | [13] 2.8 µM | [19] 2.02 µM | [14] 1.11 µM | [15] 2.99 µM | [17] 1.67 µM | [18] 2.25 µM

CC(C)O.CC(C)O.OCCN(CCO)CCO.OCCN(CCO)CCO.[Ti]
active: [2] 30.9 µM | [9] 20 µM | [12] 30.6 µM | [13] 24.8 µM | [15] 33.7 µM
not listed: [16] | [18] | [19] | [20]
inactive: all other assays above

Oc1cc(Cl)c(Cl)cc1Cl
active: [2] 20 µM | [5] 27.7 µM | [8] 15.2 µM | [10] 31.8 µM | [14] 34 µM
not listed: [19]
inactive: all other assays above

C[C@]12CC[C@@H](O)C[C@@H]1CC[C@@H]1[C@@H]2CC[C@]2(C)C(=O)CC[C@@H]12
not listed: [16] | [19] | [20]
inactive: all other assays above

O=C(N[C@H]1CN2CCC1CC2)c1ccc2c(c1)OCCO2
not listed: [8] | [16] | [18] | [20]
inactive: all other assays above

N#CCCC(Br)(C#N)CBr (centres undefined)
active: [1] 12.7 µM | [2] 3.73 µM | [3] 15.6 µM | [4] 11.9 µM | [5] 17 µM | [7] 12.7 µM | [9] 5.08 µM | [10] 7.68 µM | [11] 4.28 µM | [12] 6.19 µM | [13] 11.8 µM | [14] 9.61 µM | [15] 33.1 µM | [17] 14.4 µM
inactive: [6]

[Cl][Sn]([c]1ccccc1)([c]1ccccc1)[c]1ccccc1
active: [1] 1.37 µM | [2] 0.0861 µM | [3] 0.351 µM | [4] 0.396 µM | [5] 0.5 µM | [7] 0.123 µM | [9] 0.166 µM | [10] 0.233 µM | [11] 0.158 µM | [12] 0.0855 µM | [13] 0.103 µM | [14] 0.114 µM | [15] 0.14 µM | [16] 0.183 µM | [17] 0.127 µM
inactive: [6]

Cc1ccc(OP(=O)(Oc2ccc(C)cc2C)Oc2ccc(C)cc2C)c(C)c1
active: [6] 3.88 µM | [9] 5.48 µM | [10] 4.22 µM | [13] 10.3 µM | [14] 0.445 µM
not listed: [8] | [16] | [20]
inactive: all other assays above

O=S(=O)(c1ccc(Cl)cc1)c1cc(Cl)c(Cl)cc1Cl
active: [3] 20 µM | [4] 0.016 µM | [5] 3.97 µM | [18] 12.7 µM
not listed: [8] | [14] | [20]
inactive: all other assays above

c1ccc2sc(SNC3CCCCC3)nc2c1
not listed: [8] | [16] | [18] | [19]
inactive: all other assays above
